The entries come from a sample that favours hits as a whole.
ClpP mod: qHTS Assay for Activators of ClpP. purified B. subtilis ClpP, FRET peptide cleavage, 20 min. 340,000 tested, 1.9% active. Potency, µM (highest dose often 57.5 µM), for the others: at the highest dose activity change, negative = active. AID 651965, 2013; active = well fitted falling curve with a large enough effect; inconclusive = small, poorly fitted or top-dose-only effect; inactive = no such curve, though single readings can be large or run the other way; note: potency is the fitted concentration of half-maximal effect; the source files actives as falling curves though it sought activators and does not explain the sign; nearly all actives have a fitted effect of over 65% in size
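FRET quenching reversal measured ClpP activation: 10 microg/mL B. subtilis ClpP at pH 8 with the FRET-FV decapeptide, read at 430 nm after 320 nm excitation. The 20-min minus 0-min signal was scaled between DMSO/no-enzyme wells and ADEP (5.8 microM final).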
p53 reactivation: re-activators of mutant p53; AID 504706; 320,000 tested, 0.063% active; Potency, µM (series often up to 92.2 µM), inactives show top-dose activity change, positive = activation, most hits filed as activators; H1299 p53-A138V BP100-luciferase reporter, luminescence, 24 h; active = well fitted activation curve with a large enough effect; inconclusive = small, poorly fitted or top-dose-only effect; inactive = no such curve, though single readings can be large or run the other way; note: potency is the fitted concentration of half-maximal effect; % of control where 0% means no effect; nearly all actives have a fitted effect of over 45% in size
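H1299 (p53-null), stable ts p53-A138V + BP100-Luc; 1000 cells/well, Opti-MEM/10% FBS; cpd 4 pt, 1:5; 24 h, 37 deg C, 5% CO2; detection reagent 10 min RT; luminescence.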
Menin-MLL TR inh: menin-MLL binding inhibition, Texas Red mutant peptide; 270,000 tested, 0.23% active; Potency, µM (titrated, usually from 61.6 µM), without a hit: at the highest dose FP activity change, negative = inhibition, usual class: inhibitors; O00255; Menin + Texas Red MLL mutant peptide, fluorescence polarization; active = well fitted inhibition curve with a large enough effect in the polarisation, with a control signal flat, not every such curve was filed as active; inconclusive = small, poorly fitted or top-dose-only effect, or effect the other way, or a change in a side signal; inactive = no such curve, though single readings can be large or run the other way; the % refers to the polarisation; note: potency is the fitted concentration of half-maximal effect; % of control where 0% means no effect
Target sequence (O00255 whole entry, looked up): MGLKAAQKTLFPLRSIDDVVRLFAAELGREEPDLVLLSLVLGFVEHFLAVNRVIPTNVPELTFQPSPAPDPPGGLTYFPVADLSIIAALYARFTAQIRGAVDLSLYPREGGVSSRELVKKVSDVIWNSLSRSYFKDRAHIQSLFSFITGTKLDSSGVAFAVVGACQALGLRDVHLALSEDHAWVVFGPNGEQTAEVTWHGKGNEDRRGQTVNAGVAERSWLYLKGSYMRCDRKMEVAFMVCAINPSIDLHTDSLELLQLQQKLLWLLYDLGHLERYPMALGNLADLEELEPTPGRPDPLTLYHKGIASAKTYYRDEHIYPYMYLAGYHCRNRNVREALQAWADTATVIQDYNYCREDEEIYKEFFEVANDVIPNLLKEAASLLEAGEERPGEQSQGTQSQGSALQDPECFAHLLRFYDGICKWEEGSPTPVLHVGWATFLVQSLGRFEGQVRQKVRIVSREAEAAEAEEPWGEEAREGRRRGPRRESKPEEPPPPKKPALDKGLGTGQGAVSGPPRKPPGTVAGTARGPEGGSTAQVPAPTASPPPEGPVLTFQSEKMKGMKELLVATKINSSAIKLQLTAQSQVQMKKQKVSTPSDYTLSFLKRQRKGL
MLL CXXC-DNA inh: MLL CXXC-DNA interaction inhibition; Q03164; MLL-CXXC / FITC-HOXA9 DNA fluorescence polarization; Potency, µM (series often up to 115 µM), for the others: at the highest dose activity change, negative = inhibition, actives largely listed as inhibitors; 290,000 tested, 0.037% active; active = well fitted inhibition curve with a large enough effect in the polarisation, with a control signal flat, not every such curve was filed as active; inconclusive = small, poorly fitted or top-dose-only effect, or effect the other way, or a change in a side signal; inactive = no such curve, though single readings can be large or run the other way; the % refers to the polarisation; note: potency is the fitted concentration of half-maximal effect
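Steps: dispense CXXC domain solution (7 uM) → pin compounds or unlabeled HOX-A9 DNA control → 5 min ambient → add FLSN-HOX-A9 solution (50 nM) → spin → 30 min ambient → fluorescence polarization. Tris pH 7.5/NaCl/DTT/BSA buffer.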
Menin-MLL FL inh: displaces fluorescein MLL peptide from human menin. 290,000 tested, under 10 active. AID 1766. Fluorescence polarization, fluorescein-MLL peptide displacement from menin. FP activity change, % at 61.4 µM; active = well fitted curve in the direction sought with a large enough effect in the polarisation, not every such curve was filed as active; inconclusive = small, poorly fitted or top-dose-only effect, or effect the other way, or a change in a side signal; inactive = no such curve, though single readings can be large or run the other way; the % refers to the polarisation; note: % of control where 0% means no effect
The depositor's hits bear a star; ! = not active in a repeat; [ ] = remark or other dose.

`CCOc1ccccc1-n1nnnc1SCC(=O)Nc1cc2oc3ccccc3c2cc1OC` gave ClpP mod -2%, p53 reactivation 0%, Menin-MLL TR inh 10µM*, MLL CXXC-DNA inh 33% and Menin-MLL FL inh 6.
Screening COc1ccc(CNC(=O)c2cc3c(=O)n(Cc4cccnc4)ccc3nc2C)cc1 returned ClpP mod 25µM*.
Screening CCOc1ccc(CN2CCN(Cc3ccc4c(c3)c3ccccc3n4CC)CC2)cc1 returned ClpP mod 20µM*.
COc1cc(C=Nc2ccccc2C(=O)Nc2ccccc2)cc(OC)c1OC was read as ClpP mod 25µM*, p53 reactivation 0%, Menin-MLL TR inh 7%, MLL CXXC-DNA inh -2% and Menin-MLL FL inh -1.
CCCCOc1ccccc1NC(=O)c1ccco1 was read as ClpP mod 13µM*, p53 reactivation -2%, Menin-MLL TR inh 2%, MLL CXXC-DNA inh 0% and Menin-MLL FL inh 3.
For COc1ccc(N=C2C(=S)N(c3ccc(OC)cc3)C(=NS(=O)(=O)c3ccccc3)N2c2ccccc2)cc1 the results were ClpP mod 28µM*.
Screening COc1cccc(-c2cc(C(F)(F)F)nc(N3CCC(C)CC3)n2)c1 returned ClpP mod 25µM*, p53 reactivation 9%, Menin-MLL TR inh -11%, MLL CXXC-DNA inh 2% and Menin-MLL FL inh -1.
Screening CCOC(=O)c1c(-c2ccccc2)oc2ccc(NS(=O)(=O)c3cc(C)c(C)cc3C)cc12 returned ClpP mod 4%.
For CCOC(=O)N1CCN(C(=O)COC(=O)c2ccccc2NCCO)CC1 the results were ClpP mod 7.9µM* and p53 reactivation 2%.
`COC(=O)c1c(-n2c(C)cc(C=O)c2C)sc2c1CCCC2` gave ClpP mod -5%, p53 reactivation 0%, Menin-MLL TR inh 28µM*, MLL CXXC-DNA inh 24% and Menin-MLL FL inh 3.
O=C(O)CCC(=O)Nc1ccc(-c2nnc(-c3ccco3)o2)cc1 was read as ClpP mod 5%, p53 reactivation 3%, Menin-MLL TR inh -5%[11.7 µM], MLL CXXC-DNA inh -1% and Menin-MLL FL inh 1.
CCCCN(C)C(=O)CCC(=O)NNc1nc2ccccc2c2nc(C)nn12 was read as ClpP mod 25µM*!, p53 reactivation -5%, Menin-MLL TR inh -6%, MLL CXXC-DNA inh -20% and Menin-MLL FL inh 0.
COc1ccc2nc(CC(C)(C)CC(=O)O)c[n+]([O-])c2c1 was read as ClpP mod 16µM*, p53 reactivation 20%, Menin-MLL TR inh -14%, MLL CXXC-DNA inh 7% and Menin-MLL FL inh -7.
Cc1ccc(NC(=O)c2oc3ccc(S(=O)(=O)N4CCC5(CC4)OCCO5)cc3c2C)c(C)c1 was read as ClpP mod -16%.
For Cc1cccc(N2CCN(C(=O)C3CCCN(S(=O)(=O)c4cccc5nsnc45)C3)CC2)c1C (stereo not given) the results were ClpP mod -1%.
For COc1ccc(-c2nnc(SCC(=O)Nc3ccc(F)cc3)s2)cc1 the results were ClpP mod 14µM*.
For COc1cc(-c2c(C#N)c(N)nc3c2c(C)nn3-c2ccc(C)c(C)c2)cc(OC)c1OC the results were ClpP mod 25µM*, p53 reactivation -9%, Menin-MLL TR inh 8%, MLL CXXC-DNA inh 4% and Menin-MLL FL inh inconclusive.
Cc1ccccc1S(=O)(=O)Nc1nc2ccccc2nc1N1CCc2ccccc2C1 was read as ClpP mod inconclusive, p53 reactivation 28µM*, Menin-MLL TR inh -8%, MLL CXXC-DNA inh 5% and Menin-MLL FL inh 5.
`CC(C)c1nc(NCc2ccccc2)c(C#N)c2c1CCCC2` gave ClpP mod 8.9µM*, p53 reactivation 6%, Menin-MLL TR inh inconclusive, MLL CXXC-DNA inh 3% and Menin-MLL FL inh -4.
Screening Cc1cc(Oc2ccc(Cl)cc2Cl)nc(C#N)n1 returned ClpP mod -1%.
For COc1ccc(-c2cn3ccc4ccccc4c3n2)cc1 the results were ClpP mod 28µM*, p53 reactivation 28µM*, Menin-MLL TR inh 4%, MLL CXXC-DNA inh -7% and Menin-MLL FL inh 1.
`Cc1ccc(CC(CC(=O)O)C(=O)NCc2ccccc2)cc1` (stereo not given) gave ClpP mod 16µM*, p53 reactivation -3%, Menin-MLL TR inh 5%, MLL CXXC-DNA inh 4% and Menin-MLL FL inh 5.
Cc1ccc(CNC(=O)c2ccc(N3CCC4(CC3)CC(c3ccccc3)=NO4)c(N)c2)cc1 was read as ClpP mod 8.9µM*, Menin-MLL TR inh 24%, MLL CXXC-DNA inh 22% and Menin-MLL FL inh 1.
`COc1ccc(Cl)cc1Nc1ncnc2c1nc1n2CCCC1` gave ClpP mod -4%.
For CC(=O)Nc1ccc2c(c1)C(=O)N(C1CCCCC1)C2=O the results were ClpP mod 25µM*, p53 reactivation 10%, Menin-MLL TR inh -1%, MLL CXXC-DNA inh 3% and Menin-MLL FL inh 3.
For CN(CCCc1cnc[nH]1)C(=S)NCCCN(Cc1ccc(Cl)cc1)c1ccc(Br)cn1 the results were ClpP mod -23%.
COc1ccccc1-c1sc2ccccc2c1-c1ccccc1OC was read as ClpP mod inconclusive and p53 reactivation -3%.
For CSc1ccc(/C=C2\C=Cc3ccccc32)cc1 the results were ClpP mod 0%.
Screening Cc1cccc(C(=O)NNC(=O)c2cc3cc4ccccc4nc3s2)c1 returned ClpP mod 22µM*, p53 reactivation -2%, Menin-MLL TR inh -11%, MLL CXXC-DNA inh -1% and Menin-MLL FL inh -2.
For O=C(c1ccccc1-c1nc2ccccc2[nH]1)N1CCCCC1 the results were ClpP mod 28µM*, p53 reactivation 1%, Menin-MLL TR inh 2%, MLL CXXC-DNA inh 5% and Menin-MLL FL inh 1.
CC[C@H](C)[C@H](NC(=O)[C@H](CC(=O)O)NC(=O)[C@H](CC(C)C)NC(=O)[C@H](NC(C)=O)C(c1ccccc1)c1ccccc1)C(=O)N[C@H](C(=O)N[C@@H](Cc1c[nH]c2ccccc12)C(=O)O)[C@@H](C)CC was read as Menin-MLL TR inh 1% and Menin-MLL FL inh -1.
O=C(N/N=C/c1cn(-c2ccccc2)nc1-c1ccc(F)cc1)c1ccc2c(c1)OCO2 was read as ClpP mod inconclusive, p53 reactivation 2%, Menin-MLL TR inh inconclusive, MLL CXXC-DNA inh 26% and Menin-MLL FL inh 2.
`CCC(C(=O)O)C1OC(C(C)C(O)C(C)C(=O)C(CC)C2OC3(C=CC(O)C4(CCC(C)(C5CCC(O)(CC)C(C)O5)O4)O3)C(C)CC2C)C(C)CC1C` (stereo not given) gave Menin-MLL TR inh -14%, MLL CXXC-DNA inh 10% and Menin-MLL FL inh 4.
For COc1ccc2oc(C(=O)OCC(=O)N3CCCC(C)C3)c(C)c2c1 (stereo not given) the results were ClpP mod 14µM* and p53 reactivation 2%.
